In PubChem BioAssay one finds composite z-score, z-score and composite Z-score data, which are given here for 6 compounds.

Active and inactive are the calls of the source.

In test [1] the test system is Human papillomavirus type 1a protein E7 (residues 44-93). Nature of the test: small molecules binding HPV E7 44-93 – biochemical, small-molecule microarray, residues 44-93, 635 nm fluorescence, primary screen (AID 1108).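 Also: E7 fragment applied at 1 µg/mL in TBST for 1 h at 4 C; score combines spot fluorescence with its signal to noise ratio.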 The conditions noted are these: fluorescence 635 nm, higher = more signal.
A short description of test [2]: hepatitis C replication reporter changes, two-sided – Huh7 cells, luciferase reporter, HCV replication inhibitor project, primary screen (AID 1109).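 Also: huh7 hepatoma cells harbouring a luciferase neomycin HCV replicon reporter; luciferase luminescence as measure of HCV replicon replication; test concentration not given here.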 The conditions noted are these: Huh7 HCV replicon luciferase reporter, 48 h; higher = more signal. On the technique in general: In a reporter assay the amount or activity of a reporter protein is the signal.
For test [3], the target named is Left-right determination factor 2 (Homo sapiens) (UniProt O00292). The experiment in a line: small molecules binding LEFTY2 protein – biochemical, small-molecule microarray, 635 nm fluorescence scan, primary screen (AID 1110). As to conditions: higher = more signal.
Test [4] has as its target Calmodulin-1 (Homo sapiens) (UniProt P0DP23). The experiment in a line: small molecules binding calmodulin-1 with EGTA – biochemical, small-molecule microarray, Cy5-labelled CALM1, profiling panel (AID 1111).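 Also: labelled calmodulin applied in Tris saline Tween buffer holding calcium plus EGTA and DTT.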 As to conditions: Cy5-CALM1 binding fluorescence, higher = more signal.
Test [5] shares this target. Nature of the test: small molecules binding Ca-loaded calmodulin-1 – biochemical, small-molecule microarray, Cy5-labelled CALM1, plus calcium, artefact control for SMM control-protein annotation, profiling panel (AID 1112).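 Also: score merges spot fluorescence with signal to noise from triplicate slides.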 As to conditions: Cy5-CALM1 binding fluorescence, higher = more signal.
The nature of test [6]: probe aWnt5a binding to arrayed compounds – biochemical, biotinylated probe, 635/667 nm fluorescence, primary screen (AID 1113).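 Also: score merges 667 nm fluorescence intensity with signal-to-noise per printed feature.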 As to conditions: small-molecule microarray, higher = more signal.
Test [7] is described as follows: probe aShh binding to arrayed compounds – biochemical, biotinylated probe, 635/667 nm fluorescence, primary screen (AID 1114).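 Also: probe is biotin-labelled aShh protein from a stem cell growth factor screen; measures binding of labelled protein to compounds printed on the slide; score merges feature fluorescence at 667 nm with signal-to-noise.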 As to conditions: small-molecule microarray, higher = more signal.
Test [8] can be described thus: probe aNog binding to arrayed compounds – biochemical, biotinylated probe, 635/667 nm fluorescence, primary screen (AID 1115).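 Also: probe is biotinylated aNog protein used at 0.15 µg/mL for 1 h at 4 C; z-score combines 667 nm fluorescence of each spot with its signal to noise.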 The conditions noted are these: small-molecule microarray, higher = more signal.
In test [9] the target is Torsin-1A-interacting protein 1 (Homo sapiens) (UniProt Q5JTV8). Nature of the test: compound microarray binding of lysate hLAP1 – cell lysate, small-molecule microarray, COS7 lysate, 635/667 nm fluorescence, primary screen (AID 1116). As to conditions: 635 nm fluorescence, higher = more signal.
For test [10], the target named is Alpha-bungarotoxin (Bungarus multicinctus) (UniProt P60615). The experiment in a line: compounds binding labelled alpha-BTX control protein – biochemical, small-molecule microarray, Alexa647 label, 635/667 nm fluorescence, artefact control for SMM control protein annotation, profiling panel (AID 1117). The conditions noted are these: alpha-BTX-A647 binding fluorescence, higher = more signal.

The target of test [11] is Albumin (Bos taurus) (UniProt P02769). Nature of the test: compounds binding labelled BSA control protein – biochemical, small-molecule microarray, Alexa647 label, 635/667 nm fluorescence, artefact control for SMM control protein annotation, profiling panel (AID 1118).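 Also: score merges 667 nm emission intensity and signal-to-noise per printed compound spot.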 As to conditions: BSA-A647 binding, fluorescence 635 nm, higher = more signal.
The nature of test [12]: probe aXIP binding to arrayed compounds – biochemical, NeuroSMM set, 635/667 nm fluorescence, primary screen (AID 1119).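 Also: probe is the protein aXip251-270 applied at 1 µg/mL to compound-printed slides; binding of probe to printed compounds measured as 667 nm fluorescence plus signal to noise.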 The conditions noted are these: small-molecule microarray, higher = more signal, called active from +8 up or from −8 down.
A short description of test [13]: probe aNOTCH3 binding on compound microarray – biochemical, small-molecule microarray, 635/667 nm fluorescence, primary screen (AID 1120).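 Also: probe is a biotin-tagged antibody raised against NOTCH3 rather than NOTCH3 protein; score merges spot fluorescence near 667 nm with spot signal to noise.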 The conditions noted are these: higher = more signal.
Test [14] can be described thus: probe aNOTCH2 binding on compound microarray – biochemical, small-molecule microarray, 635/667 nm fluorescence, primary screen (AID 1121).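 Also: score merges feature fluorescence read at 667 nm with its signal to noise.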 The conditions noted are these: higher = more signal.
The target of test [15] is Carbonic anhydrase 2 (Homo sapiens) (UniProt P00918). Nature of the test: compounds binding carbonic anhydrase 2 – biochemical, small-molecule microarray, Alexa647-labelled CAII, profiling panel (AID 1122). The conditions noted are these: CAII-A647 binding fluorescence, higher = more signal.
A short description of test [16]: COS7 lysate on small-molecule microarray, probe aHis, 635 nm (AID 1123).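 Also: z-score combines 667nm fluorescence intensity with signal-to-noise per printed compound spot.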 The conditions noted are these: COS7 cell lysate, fluorescence, higher = more signal.
Test [17] is described as follows: probe aLAP1 signal on lysate-treated microarray – cell lysate, small-molecule microarray, COS7 lysate, primary screen (AID 1124).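 Also: lysate comes from COS7 cells expressing LAP1 and is applied at 0.3 µg/mL; score merges spot fluorescence near 667 nm with signal-to-noise over triplicate slides.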 The conditions noted are these: probe aLAP1, fluorescence, higher = more signal.
Test [18] concerns Sam68 (KHDRBS1). The experiment in a line: compounds binding KHDRBS1 protein – biochemical, small-molecule microarray, 635 nm fluorescence, primary screen (AID 1125).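 Also: score merges 667 nm channel intensity with signal to noise over triplicate slides.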 The conditions noted are these: higher = more signal.
Test [19] deals with Chordin-like protein 2 (CHRDL2). The experiment in a line: compounds binding chordin-like 2 – biochemical, small-molecule microarray, 635 nm fluorescence, primary screen (AID 1126).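 Also: printed compound slides probed with Chrdl2 protein at 4 µg/mL for 1 h at 4 C; score merges 667 nm emission intensity with signal to noise over three replicate slides.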 As to conditions: fluorescence 635 nm, higher = more signal.
Test [20] addresses Concanavalin-A (Canavalia ensiformis) (UniProt P02866). Nature of the test: compounds binding concanavalin A lectin – biochemical, small-molecule microarray, Alexa647 label, 635 nm, artefact control for SMM control protein annotation, primary screen (AID 1127).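 Also: z combines 667 nm emission intensity with signal-to-noise across three replicate slides.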 As to conditions: ConA-A647 binding fluorescence, higher = more signal.

Alpha-bungarotoxin (Bungarus multicinctus), sequence (P60615 whole entry, looked up): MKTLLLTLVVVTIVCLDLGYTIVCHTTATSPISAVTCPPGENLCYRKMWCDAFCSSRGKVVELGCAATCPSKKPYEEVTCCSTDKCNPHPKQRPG
Left-right determination factor 2 (Homo sapiens), sequence (O00292 whole entry, looked up): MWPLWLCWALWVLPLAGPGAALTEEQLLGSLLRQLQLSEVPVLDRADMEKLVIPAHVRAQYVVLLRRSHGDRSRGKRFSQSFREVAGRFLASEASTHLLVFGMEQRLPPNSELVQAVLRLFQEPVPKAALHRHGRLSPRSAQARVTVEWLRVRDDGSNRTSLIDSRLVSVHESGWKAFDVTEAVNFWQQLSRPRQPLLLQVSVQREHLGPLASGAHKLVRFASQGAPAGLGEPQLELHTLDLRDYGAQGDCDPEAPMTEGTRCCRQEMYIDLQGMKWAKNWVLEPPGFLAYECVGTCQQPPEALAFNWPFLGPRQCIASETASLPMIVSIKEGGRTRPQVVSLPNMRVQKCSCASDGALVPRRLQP
Concanavalin-A (Canavalia ensiformis), sequence (P02866 whole entry, looked up): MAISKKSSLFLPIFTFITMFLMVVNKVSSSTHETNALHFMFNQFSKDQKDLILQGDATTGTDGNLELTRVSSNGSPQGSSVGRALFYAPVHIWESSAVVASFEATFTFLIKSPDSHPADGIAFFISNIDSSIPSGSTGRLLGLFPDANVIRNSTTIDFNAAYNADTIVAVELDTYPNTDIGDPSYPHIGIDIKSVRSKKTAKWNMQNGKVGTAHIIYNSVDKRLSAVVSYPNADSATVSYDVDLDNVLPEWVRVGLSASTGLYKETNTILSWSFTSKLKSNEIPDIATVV
Torsin-1A-interacting protein 1 (Homo sapiens), sequence (Q5JTV8 whole entry, looked up): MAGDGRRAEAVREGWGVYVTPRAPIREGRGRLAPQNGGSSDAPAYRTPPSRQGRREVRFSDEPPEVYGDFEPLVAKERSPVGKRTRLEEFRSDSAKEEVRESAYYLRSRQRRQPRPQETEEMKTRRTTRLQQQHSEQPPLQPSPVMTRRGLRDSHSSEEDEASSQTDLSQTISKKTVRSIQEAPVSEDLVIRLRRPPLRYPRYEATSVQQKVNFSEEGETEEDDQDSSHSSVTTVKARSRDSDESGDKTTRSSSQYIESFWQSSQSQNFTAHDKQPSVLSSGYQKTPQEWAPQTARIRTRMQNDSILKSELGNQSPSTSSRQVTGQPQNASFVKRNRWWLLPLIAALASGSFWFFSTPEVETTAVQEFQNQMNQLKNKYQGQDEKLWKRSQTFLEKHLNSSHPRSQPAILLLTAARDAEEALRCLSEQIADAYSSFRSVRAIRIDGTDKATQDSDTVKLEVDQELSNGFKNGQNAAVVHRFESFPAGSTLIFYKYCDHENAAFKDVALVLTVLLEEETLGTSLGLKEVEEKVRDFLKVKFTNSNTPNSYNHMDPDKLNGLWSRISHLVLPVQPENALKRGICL
Albumin (Bos taurus), sequence (P02769 whole entry, looked up): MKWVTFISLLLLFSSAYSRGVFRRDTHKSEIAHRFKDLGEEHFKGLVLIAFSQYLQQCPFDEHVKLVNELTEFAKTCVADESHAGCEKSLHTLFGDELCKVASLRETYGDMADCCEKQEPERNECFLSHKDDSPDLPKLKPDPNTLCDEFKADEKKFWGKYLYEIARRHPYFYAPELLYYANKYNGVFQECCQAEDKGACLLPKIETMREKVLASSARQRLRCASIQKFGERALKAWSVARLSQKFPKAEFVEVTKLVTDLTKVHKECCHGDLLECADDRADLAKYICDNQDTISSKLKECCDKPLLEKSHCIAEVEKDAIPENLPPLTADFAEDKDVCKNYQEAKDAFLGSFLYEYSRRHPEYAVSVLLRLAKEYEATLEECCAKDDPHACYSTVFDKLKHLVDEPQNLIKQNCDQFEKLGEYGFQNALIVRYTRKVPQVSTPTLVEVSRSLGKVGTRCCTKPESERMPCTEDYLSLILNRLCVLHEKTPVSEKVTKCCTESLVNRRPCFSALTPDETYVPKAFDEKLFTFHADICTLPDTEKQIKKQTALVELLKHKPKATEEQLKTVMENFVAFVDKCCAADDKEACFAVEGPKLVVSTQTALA

Regarding `COC(=O)c1c(CC[C@@H](CO)NC(=O)N2CCC[C@H]2Cn2cc(-c3ccccn3)nn2)oc(C(C)=O)c1C(=O)OC`, the composite z-score in test [1] was 0.0413; in [3], -0.219; in [4], -0.209; in test [5], -0.747; in [6], -0.152; in test [7] it was -0.0474. Besides, the composite z-score was -0.0418 in test [8]; -0.219 in [9]; -0.0614 in test [10]; 0.453 in [11]; -0.118 in test [13]; -0.171 in test [14]. In addition, the composite z-score in [15] is 0.428; in test [16] it was 0.043; in [17], 0.274; in [18] it was 0.882; in test [19] it was -0.394; in test [20], 0.419. In test [2], this compound displayed a z-score of -1.03. The composite Z-score in test [12] is 0.294 (inactive).
As to `O=C1c2ccccc2[C@](Cc2ccccc2I)(C(=O)NC2CC2)[C@H](c2ccc(CO)cc2)N1Cc1ccccc1`, the composite z-score in [1] is 0.742; in [3], -0.346; in [4] it was 0.438; in test [5] it was 0.0099; in [6], -0.101; in test [7], 0.234. In addition, the composite z-score is 0.099 in [8]; 0.711 in [9]; 0.832 in test [10]; -0.213 in test [11]; -0.0055 in test [13]; -0.0495 in [14]. Further, the composite z-score in test [15] is 0.711; in test [16], 1.7; in test [17], 0.478; in test [18], 0.512; in [19], -0.0374; in test [20] it was 0.894. Also, the z-score in test [2] was -0.701. For the same compound, the composite Z-score in [12] was 0.476 (inactive).
As for `CN(C)C(=O)[C@]1(Cc2ccccc2N=[N+]=[N-])N=C(c2ccc(OCCCO)cc2)O[C@@H]1c1ccccc1`, the composite z-score in [1] was 1.08; in test [3], 0.104; in [4], 0.516; in [5], 0.0377; in test [6], -0.329; in test [7], -0.116. Further, the composite z-score in test [8] was 0.973; in [9], 0.897; in [10], 1.3; in [11] it was 0.724; in test [13] it was 0.0522; in test [14], -0.0013. Also, the composite z-score in [15] is 0.623; in test [16], 2.22; in test [17], 0.644; in [18], 1.31; in [19], 0.0709; in test [20], 1.13. Besides, the z-score in [2] is -1.85. Also, the composite Z-score in [12] was -0.316 (inactive).
Turning to `O=C(NCC(F)(F)F)[C@@H]1c2ccccc2C(=O)N(C2CCCCC2)[C@H]1c1ccc(CO)cc1`, the composite z-score was 0.268 in [1]; -0.382 in [3]; 0.218 in test [4]; -0.403 in test [5]; -0.172 in test [6]; -0.138 in test [7]. In addition, the composite z-score in test [8] is -0.342; in test [9] it was -0.257; in test [10] it was 1.43; in test [11] it was 0.558; in test [13] it was -0.0313; in test [14], -0.0942. The composite z-score was 0.667 in test [15]; -0.0286 in test [16]; -0.797 in test [17]; 0.314 in test [18]; -0.615 in [19]; 1.11 in test [20]. Also, in test [2], the z-score is -1.7. The composite Z-score in test [12] was 0.35 (inactive).
Consider `CN(C)CCCCCCNC(=O)[C@@H]1C[C@@H]2C(=O)N[C@@H](CCCCN)C(=O)N2[C@@H]1c1cccc(OCCO)c1`, for which the composite z-score was 1.49 in test [1]; 1.34 in test [3]; 2.8 in [4]; 1.34 in [5]; 1.07 in [6]; 1.7 in [7]. Further, the composite z-score in test [8] amounted to 3.42; in test [9], 4.77; in test [10], 2; in [11], 1.05; in [13], 1.79; in [14] it was 0.72. Further, the composite z-score in [15] worked out at 0.92; in test [16] it was 2.35; in [17], 1.2; in test [18] it was 1.32; in test [19], 1.2; in [20], 1.24. The compound also returned a z-score in [2] of -0.0282. Also, in [12], the composite Z-score was 7.35 (inactive).
`O=C1OCCC/C=C\[C@H]2OC34C=CCN(Cn5nnc6ccccc65)C(=O)[C@H]3N(CCCCCCO)C(=O)[C@@H]4C12` (stereo not given in full): the composite z-score in test [1] is -0.311; in [3], -1.17; in test [4], -0.824; in [5], -0.317; in [6], -0.18; in test [7], -0.0035. The composite z-score in test [8] was 0.599; in test [9] it was -0.401; in test [10], -0.716; in test [11], -0.265; in [13], -0.262; in test [14], -0.101. Also, the composite z-score is 0.652 in test [15]; 2.13 in [16]; -0.368 in test [17]; 0.839 in test [18]; -1.25 in test [19]; -0.472 in [20]. The compound also showed a z-score in test [2] of -0.625. Moreover, the composite Z-score in test [12] is 0.236 (inactive).
